Laboratory results published in PubChem BioAssay.
The source made the active and inactive calls.

Tests used:
[1] = compounds binding Alexa647 anti-His antibody – biochemical, small-molecule microarray, 635 nm fluorescence, artefact control for SMM control protein annotation, primary screen (AID 1128); conditions: higher = more signal;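 further: score merges feature fluorescence with signal-to-noise for each printed compound spot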
[2] = tested on: Human papillomavirus type 1a E7 protein (residues 1-88); assay: HPV1a E7 small-molecule binders, primary screen, biochemical, small-molecule microarray, residues 1-88, 635 nm (AID 1129); conditions: small-molecule microarray binding, fluorescence 635 nm; higher = more signal
[3] = molecular target: Focal adhesion kinase 1 (Homo sapiens) (UniProt Q05397); assay: PTK2 protein binding on printed compound slides – biochemical, small-molecule microarray, 635/667 nm fluorescence, BSA, DTT, primary screen (AID 1130); conditions: 635 nm fluorescence, higher = more signal;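 further: composite of spot emission at 667 nm and signal to noise over triplicate slides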
Chain of Focal adhesion kinase 1 (Homo sapiens) (Q05397 whole entry, looked up): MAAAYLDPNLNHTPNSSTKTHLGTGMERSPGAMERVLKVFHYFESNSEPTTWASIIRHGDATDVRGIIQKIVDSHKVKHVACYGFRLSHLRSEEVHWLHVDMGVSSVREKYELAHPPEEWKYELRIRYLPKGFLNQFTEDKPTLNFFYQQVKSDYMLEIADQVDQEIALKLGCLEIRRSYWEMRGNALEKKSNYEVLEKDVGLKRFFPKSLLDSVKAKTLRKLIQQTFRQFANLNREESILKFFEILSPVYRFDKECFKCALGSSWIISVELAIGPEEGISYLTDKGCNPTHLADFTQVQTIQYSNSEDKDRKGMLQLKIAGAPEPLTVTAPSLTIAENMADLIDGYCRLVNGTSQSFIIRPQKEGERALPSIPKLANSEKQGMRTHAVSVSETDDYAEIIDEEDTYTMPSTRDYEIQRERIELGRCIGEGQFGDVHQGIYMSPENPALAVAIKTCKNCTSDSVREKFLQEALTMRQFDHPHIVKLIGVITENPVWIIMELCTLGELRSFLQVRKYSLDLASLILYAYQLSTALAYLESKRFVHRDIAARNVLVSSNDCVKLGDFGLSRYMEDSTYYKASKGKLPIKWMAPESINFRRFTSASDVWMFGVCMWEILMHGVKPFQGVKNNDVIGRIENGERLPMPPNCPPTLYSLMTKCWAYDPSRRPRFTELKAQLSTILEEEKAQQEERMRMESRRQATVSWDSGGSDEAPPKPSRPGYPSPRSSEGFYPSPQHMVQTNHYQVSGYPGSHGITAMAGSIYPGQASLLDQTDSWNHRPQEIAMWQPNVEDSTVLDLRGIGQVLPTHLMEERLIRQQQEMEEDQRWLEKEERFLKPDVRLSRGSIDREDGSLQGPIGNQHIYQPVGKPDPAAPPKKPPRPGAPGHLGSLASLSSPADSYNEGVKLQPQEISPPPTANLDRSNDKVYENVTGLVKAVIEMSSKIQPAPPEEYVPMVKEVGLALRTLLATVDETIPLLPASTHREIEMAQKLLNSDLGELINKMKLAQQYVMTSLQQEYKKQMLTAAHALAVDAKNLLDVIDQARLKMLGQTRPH

[4] = tested on: Fibrinogen (Alexa647-labelled); assay: Alexa647-fibrinogen binding to printed small molecules – biochemical, small-molecule microarray, 635/667 nm fluorescence, artefact control for SMM control-protein annotation, profiling panel (AID 1131); conditions: fibrinogen-A647 binding fluorescence, higher = more signal;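 further: z-score merges 667 nm fluorescence with per-spot signal-to-noise over triplicate slides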
[5] = molecular target: Follistatin (Homo sapiens) (UniProt P19883); assay: FST protein binding to printed compounds – biochemical, small-molecule microarray, 635/667 nm fluorescence, primary screen (AID 1132); conditions: 635 nm fluorescence, higher = more signal
Chain of Follistatin (Homo sapiens) (P19883 whole entry, looked up): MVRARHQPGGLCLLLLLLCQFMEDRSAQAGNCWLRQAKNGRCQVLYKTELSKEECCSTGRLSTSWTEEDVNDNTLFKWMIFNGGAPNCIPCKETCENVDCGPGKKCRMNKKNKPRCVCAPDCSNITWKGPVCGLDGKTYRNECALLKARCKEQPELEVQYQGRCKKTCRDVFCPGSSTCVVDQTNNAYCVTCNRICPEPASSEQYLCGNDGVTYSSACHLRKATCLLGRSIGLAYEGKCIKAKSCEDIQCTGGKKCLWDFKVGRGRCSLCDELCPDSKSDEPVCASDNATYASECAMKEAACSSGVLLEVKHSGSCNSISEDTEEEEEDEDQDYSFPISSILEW

[6] = molecular target: Fibroblast growth factor 2 (Homo sapiens) (UniProt P09038); assay: basic fibroblast growth factor binding to printed compounds – biochemical, small-molecule microarray, 635/667 nm fluorescence, primary screen (AID 1133); conditions: FGF2, fluorescence 635/667, higher = more signal
Chain of Fibroblast growth factor 2 (Homo sapiens) (P09038 whole entry, looked up): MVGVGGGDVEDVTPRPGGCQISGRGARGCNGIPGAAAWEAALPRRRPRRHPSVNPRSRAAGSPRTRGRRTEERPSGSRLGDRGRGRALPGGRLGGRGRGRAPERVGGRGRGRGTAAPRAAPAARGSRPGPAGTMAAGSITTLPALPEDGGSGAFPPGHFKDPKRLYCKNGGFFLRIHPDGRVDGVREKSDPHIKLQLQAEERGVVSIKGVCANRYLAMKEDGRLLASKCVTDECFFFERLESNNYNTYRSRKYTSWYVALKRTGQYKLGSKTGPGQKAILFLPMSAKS

[7] = JC-1 mitochondrial potential readout, lung cancer cells – cell-based, A549, JC-1 fluorescence, basal, 24 h, 100 nL, profiling panel (AID 1138); conditions: higher = more signal;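 further: A549 lung adenocarcinoma cells under basal conditions with no added stimulus; test concentration not given here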
Lefty1 = Lefty1 protein binding to printed compounds – biochemical, small-molecule microarray, 635/667 nm fluorescence, primary screen (AID 1139); conditions: fluorescence 635/667, higher = more signal
[8] = tested on: wheat germ agglutinin (Triticum aestivum), Alexa647-labelled; assay: Alexa647-WGA lectin binding to printed small molecules – biochemical, small-molecule microarray, 635/667 nm fluorescence, artefact control for SMM control-protein annotation, profiling panel (AID 1140); conditions: WGA-A647 binding, 635 nm fluorescence, higher = more signal;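 further: score merges 667 nm feature emission with signal to noise over triplicate slides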
[9] = molecular target: Luciferin 4-monooxygenase (Photinus pyralis) (UniProt P08659); assay: inhibition of purified Photinus pyralis luciferase – biochemical, luminescence, purified enzyme, 2006 set, primary screen (AID 1141); conditions: purified firefly luciferase, SteadyGlo luminescence, 30 min; higher = more signal, called active from +8 up or from −8 down;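 further: cell-free assay with purified firefly luciferase at 100 ng per well in PBS; test concentration not given here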
Chain of Luciferin 4-monooxygenase (Photinus pyralis) (P08659 whole entry, looked up): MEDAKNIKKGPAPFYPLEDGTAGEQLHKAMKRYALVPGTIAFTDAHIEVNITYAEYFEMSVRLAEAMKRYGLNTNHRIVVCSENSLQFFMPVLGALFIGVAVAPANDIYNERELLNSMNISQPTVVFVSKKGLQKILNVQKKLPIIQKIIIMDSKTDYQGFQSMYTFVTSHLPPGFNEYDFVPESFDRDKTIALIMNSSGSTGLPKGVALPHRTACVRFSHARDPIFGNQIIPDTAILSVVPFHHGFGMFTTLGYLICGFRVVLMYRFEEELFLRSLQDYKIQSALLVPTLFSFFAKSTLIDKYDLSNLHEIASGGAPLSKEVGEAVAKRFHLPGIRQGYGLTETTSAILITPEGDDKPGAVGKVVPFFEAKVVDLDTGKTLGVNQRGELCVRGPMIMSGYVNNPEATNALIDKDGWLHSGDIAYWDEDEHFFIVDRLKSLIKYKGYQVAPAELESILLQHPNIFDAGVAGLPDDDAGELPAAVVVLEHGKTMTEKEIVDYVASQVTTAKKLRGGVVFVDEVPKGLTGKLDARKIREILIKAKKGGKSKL

[N-]=[N+]=NCc1ccccc1[C@H]1OC(c2ccc(OCCCO)cc2)=N[C@@]1(Cc1ccccc1N=[N+]=[N-])C(=O)O
composite z-score [1]: 2.02
composite z-score [2]: 1.2
composite z-score [3]: 1.03
composite z-score [4]: 0.899
composite z-score [5]: 1.21
composite z-score [6]: 0.134
z-score [7]: -0.0184
composite z-score (Lefty1): 0.0929
composite z-score [8]: 1.23
z-score [9]: -4.21 (inactive)

C=C(COC)C(=O)CC[C@H](OC(C)=O)c1ccc(CO)o1
composite z-score [1]: 1.59
composite z-score [2]: -0.805
composite z-score [3]: -0.451
composite z-score [4]: 0.0974
composite z-score [5]: 1.37
composite z-score [6]: 1.45
z-score [7]: -0.403
composite z-score (Lefty1): 0.744
composite z-score [8]: 0.841
z-score [9]: 0.288 (inactive)

O=C(c1ccccc1)N1Cc2ccccc2C[C@@]2(N=C(c3ccc(OCCCO)cc3)O[C@H]2c2ccccc2)C1=O
composite z-score [1]: 1.89
composite z-score [2]: 1.21
composite z-score [3]: 1.18
composite z-score [4]: 0.826
composite z-score [5]: 1.44
composite z-score [6]: 1.44
z-score [7]: -1.85
composite z-score (Lefty1): 0.984
composite z-score [8]: -0.17
z-score [9]: -1.29 (inactive)

CN(C)CCCCNC(=O)[C@H]1C[C@H]2C(=O)N[C@@H](CCCCN(C)C)C(=O)N2[C@H]1c1ccc(O)cc1
composite z-score [1]: 1.01
composite z-score [2]: -0.102
composite z-score [3]: 0.129
composite z-score [4]: -0.803
composite z-score [5]: 1.19
composite z-score [6]: 0.988
z-score [7]: -0.0458
composite z-score (Lefty1): 0.754
composite z-score [8]: 0.0466
z-score [9]: 0.47 (inactive)

COC(=O)C1=CC(c2ccc(CO)cc2)=CC(C2CC2)N(Cc2cc3c(cc2Br)OCO3)C=C1C(=O)OC (stereo not given)
composite z-score [1]: 2.85
composite z-score [2]: 1.19
composite z-score [3]: 0.833
composite z-score [4]: 0.879
composite z-score [5]: 0.62
composite z-score [6]: 0.907
z-score [7]: 0.835
composite z-score (Lefty1): 0.413
composite z-score [8]: 1.06
z-score [9]: -0.817 (inactive)

CC(C)[Si]1(C(C)C)OCc2cc(-c3ccc(-c4ccc(Cl)c(Cl)c4)o3)nc(-c3ccc(Oc4ccccc4)cc3)c21
composite z-score [1]: -0.768
composite z-score [2]: -1.88
composite z-score [3]: -0.0554
composite z-score [4]: -1.02
composite z-score [5]: -1.21
composite z-score [6]: -1.57
z-score [7]: 0.229
composite z-score (Lefty1): -1.34
composite z-score [8]: -0.0312
z-score [9]: 0.586 (inactive)

[N-]=[N+]=NCc1ccccc1[C@H]1OC(c2ccc(OCCCO)cc2)=N[C@@]1(CCS(=O)(=O)c1ccccc1)C(=O)NCCN1CCOCC1
composite z-score [1]: 1.35
composite z-score [2]: 1.27
composite z-score [3]: 0.907
composite z-score [4]: 1.04
composite z-score [5]: 0.777
composite z-score [6]: 0.188
z-score [7]: 0.577
composite z-score (Lefty1): -0.237
composite z-score [8]: 0.57
z-score [9]: -3.06 (inactive)

[N-]=[N+]=Nc1ccccc1C[C@@]1(C(=O)NCC(O)CO)N=C(c2ccc(OCCCO)cc2)O[C@@H]1c1ccccc1N=[N+]=[N-] (stereo not given in full)
composite z-score [1]: 1.85
composite z-score [2]: 1.18
composite z-score [3]: 1.03
composite z-score [4]: 0.79
composite z-score [5]: 0.14
composite z-score [6]: -0.491
z-score [7]: -2.28
composite z-score (Lefty1): -0.19
composite z-score [8]: 1.13
z-score [9]: -4.27 (inactive)

C=CCNC(=O)[C@@H]1[C@H]2C(=O)O[C@H](c3ccccc3)[C@H](c3ccccc3)N2[C@H](c2ccc(OCCO)cc2)[C@@]12C(=O)Nc1ccc(C#CCNC(N)=O)cc12
composite z-score [1]: 0.156
composite z-score [2]: -0.0352
composite z-score [3]: 0.0378
composite z-score [4]: 0.75
composite z-score [5]: 0.593
composite z-score [6]: -0.187
z-score [7]: -0.844
composite z-score (Lefty1): -0.0354
composite z-score [8]: 0.671
z-score [9]: -0.851 (inactive)

CN(C)CCCCCCNC(=O)[C@@H]1C[C@@H]2C(=O)N[C@@H](CCCC[N+](C)(C)C)C(=O)N2[C@@H]1c1cccc(OCCO)c1
composite z-score [1]: 2.34
composite z-score [2]: 0.13
composite z-score [3]: -0.159
composite z-score [4]: 0.104
composite z-score [5]: 0.704
composite z-score [6]: 0.645
z-score [7]: 0.417
composite z-score (Lefty1): -0.601
composite z-score [8]: 0.853
z-score [9]: -2.44 (inactive)

C=CCNC(=O)[C@H]1[C@@H]2C(=O)O[C@@H](c3ccccc3)[C@@H](c3ccccc3)N2[C@@H](c2ccc(OCCO)cc2)[C@]12C(=O)Nc1ccc(C#Cc3ccc(OC)cc3)cc12
composite z-score [1]: 1.38
composite z-score [2]: 1.23
composite z-score [3]: 0.905
composite z-score [4]: 0.965
composite z-score [5]: 1.37
composite z-score [6]: 0.977
z-score [7]: -1.7
composite z-score (Lefty1): 0.811
composite z-score [8]: 1.14
z-score [9]: 0.152 (inactive)

COCCCNC(=O)[C@@]1(CCC(=O)OC(C)(C)C)N=C(c2ccc(OCCCO)cc2)O[C@H]1c1ccccc1
composite z-score [1]: 2.41
composite z-score [2]: 1.22
composite z-score [3]: 0.0039
composite z-score [4]: 0.986
composite z-score [5]: 1.36
composite z-score [6]: 0.295
z-score [7]: 1.42
composite z-score (Lefty1): -0.568
composite z-score [8]: 0.597
z-score [9]: -0.173 (inactive)
